{"source": "ChEMBL document CHEMBL3988442", "about": "“University of Dundee, Small-Polar-MMV Screening Library” (2021)", "target": "T1, Methionyl-tRNA synthetase, putative (Leishmania donovani (strain BPK282A1)) (UniProt E9BF75)", "T1 sequence (whole entry)": "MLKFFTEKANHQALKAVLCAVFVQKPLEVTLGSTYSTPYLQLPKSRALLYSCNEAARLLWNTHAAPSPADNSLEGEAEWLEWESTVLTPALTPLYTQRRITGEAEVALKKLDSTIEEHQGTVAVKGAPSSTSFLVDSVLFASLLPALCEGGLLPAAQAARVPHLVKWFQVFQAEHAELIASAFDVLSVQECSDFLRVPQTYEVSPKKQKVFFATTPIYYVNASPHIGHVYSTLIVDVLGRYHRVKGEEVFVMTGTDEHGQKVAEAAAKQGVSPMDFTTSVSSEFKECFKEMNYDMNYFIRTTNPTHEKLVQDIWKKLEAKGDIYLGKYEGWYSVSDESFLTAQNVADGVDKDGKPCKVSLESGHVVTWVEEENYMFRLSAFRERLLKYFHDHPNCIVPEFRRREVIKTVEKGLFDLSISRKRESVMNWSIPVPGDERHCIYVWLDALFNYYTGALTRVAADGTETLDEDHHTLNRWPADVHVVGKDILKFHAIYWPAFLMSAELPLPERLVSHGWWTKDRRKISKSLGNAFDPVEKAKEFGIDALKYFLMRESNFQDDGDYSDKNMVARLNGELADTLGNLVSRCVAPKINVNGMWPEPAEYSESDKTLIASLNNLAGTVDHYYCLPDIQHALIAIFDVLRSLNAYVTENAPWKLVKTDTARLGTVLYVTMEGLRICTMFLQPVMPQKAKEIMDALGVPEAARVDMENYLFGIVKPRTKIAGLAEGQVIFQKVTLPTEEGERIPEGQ", "assay": "Leishmania donovani Methionine tRNA synthetase (LdMetRS):v7. Dose response assay", "assay_type": "functional", "design": "conc 80 nM, time 150 minutes", "data": [{"smiles": "Cc1cc2c(N3CCCCC3)nc(-c3cccnc3)nc2s1", "values": [{"measurement": "PXC50", "setting": "MAX_EFFECT 30.15075377", "result": "< 4"}, {"measurement": "PXC50", "setting": "MAX_EFFECT 37.1007371", "result": "< 4"}]}, {"smiles": "CCN(CC)c1ccc2ccc(C(=O)NC3CCCC3)cn12", "values": [{"measurement": "PXC50", "setting": "MAX_EFFECT 33.58778626", "result": "< 4"}, {"measurement": "PXC50", "setting": "MAX_EFFECT 39.03508772", "result": "< 4"}]}, {"smiles": "Cc1cc2ccc(N3CCN(S(C)(=O)=O)CC3)n2cc1C(=O)NC1CCCC1", "values": [{"measurement": "PXC50", "setting": "MAX_EFFECT 43.22916667", "result": "< 4"}, {"measurement": "PXC50", "setting": "MAX_EFFECT 44.29824561", "result": "< 4"}]}, {"smiles": "Nc1noc2ccc(-c3cnc4ccc(NCCN5CCOCC5)nn34)cc12", "values": [{"measurement": "PXC50", "setting": "MAX_EFFECT -0.438596491", "result": "< 4"}, {"measurement": "PXC50", "setting": "MAX_EFFECT -1.041666667", "result": "< 4"}]}, {"smiles": "COCCNc1nc(CN2CCOCC2)nc2sc3c(c12)CCCC3", "values": [{"measurement": "PXC50", "setting": "MAX_EFFECT -0.877192982", "result": "< 4"}, {"measurement": "PXC50", "setting": "MAX_EFFECT -1.5625", "result": "< 4"}]}, {"smiles": "O=c1cc(NCCCNC2CCOc3c(I)cc(Cl)cc32)[nH]c2ccccc12", "note": "(stereo not given)", "values": [{"measurement": "PXC50", "setting": "BOTTOM 0.0, HILLSLOPE 1.492515979, MAX_EFFECT 100.0, TOP 105.2364851", "result": 5.24}, {"measurement": "PXC50", "setting": "BOTTOM 6.728264836, HILLSLOPE 2.160741468, MAX_EFFECT 100.4651163, TOP 100.3878671", "result": 5.22}]}, {"smiles": "Cc1cc(Br)sc1CNCCCNc1cc(=O)c2ccccc2[nH]1", "values": [{"measurement": "PXC50", "setting": "BOTTOM 0.0, HILLSLOPE 1.706331743, MAX_EFFECT 106.0465116, TOP 103.2080248", "result": 6.25}, {"measurement": "PXC50", "setting": "BOTTOM 0.0, HILLSLOPE 2.906661209, MAX_EFFECT 104.1958042, TOP 102.1210588", "result": 6.14}]}, {"smiles": "CC(=O)N1CCC(NC(=O)c2ccc3ccc(N4CCN(S(C)(=O)=O)CC4)n3c2)CC1", "values": [{"measurement": "PXC50", "setting": "BOTTOM 2.919824671, HILLSLOPE 1.594432626, MAX_EFFECT 67.35849057, TOP 70.74594509", "result": 4.9}, {"measurement": "PXC50", "setting": "BOTTOM 3.112441615, HILLSLOPE 1.895765793, MAX_EFFECT 63.92694064, TOP 65.42596591", "result": 4.95}]}, {"smiles": "CC(=O)N1CCCC(NC(=O)c2ccc3ccc(N4CCN(S(C)(=O)=O)CC4)n3c2)C1", "note": "(stereo not given)", "values": [{"measurement": "PXC50", "setting": "BOTTOM 3.656156878, HILLSLOPE 2.486754691, MAX_EFFECT 66.17915905, TOP 66.88204214", "result": 4.81}, {"measurement": "PXC50", "setting": "BOTTOM -4.526143978, HILLSLOPE 1.702686974, MAX_EFFECT 60.76555024, TOP 62.80104332", "result": 5}]}, {"smiles": "Cc1cc(C(=O)NC2CCCC2)cn2c(N3CCN(S(C)(=O)=O)CC3)ccc12", "values": [{"measurement": "PXC50", "setting": "BOTTOM 3.715191159, HILLSLOPE 1.052339001, MAX_EFFECT 54.38596491, TOP 65.94212945", "result": 4.67}, {"measurement": "PXC50", "setting": "MAX_EFFECT 46.875", "result": "< 4"}]}, {"smiles": "N[C@H](COc1cccc(F)c1Oc1ccc(Cl)cc1)CC1CCCCC1", "values": [{"measurement": "PXC50", "setting": "BOTTOM 8.516712257, HILLSLOPE 1.897669447, MAX_EFFECT 94.20289855, TOP 100.0", "result": 4.49}, {"measurement": "PXC50", "setting": "BOTTOM 8.547488971, HILLSLOPE 2.365761437, MAX_EFFECT 99.14712154, TOP 101.5267465", "result": 4.51}]}, {"smiles": "Nc1noc2ccc(-c3cnc4ccc(Cl)nn34)cc12", "values": [{"measurement": "PXC50", "setting": "MAX_EFFECT 1.526717557", "result": "< 4"}, {"measurement": "PXC50", "setting": "MAX_EFFECT 4.824561404", "result": "< 4"}]}, {"smiles": "N[C@H]1CCOc2c(Cl)cc(Cl)cc21", "values": [{"measurement": "PXC50", "setting": "MAX_EFFECT 2.517162471", "result": "< 2.7"}, {"measurement": "PXC50", "setting": "MAX_EFFECT 3.676470588", "result": "< 2.7"}]}, {"smiles": "CS(=O)(=O)N1CCN(c2cnc3ncc(C(=O)NC4CCCC4)cn23)CC1", "values": [{"measurement": "PXC50", "setting": "MAX_EFFECT 3.624733475", "result": "< 4"}, {"measurement": "PXC50", "setting": "MAX_EFFECT 4.761904762", "result": "< 4"}]}, {"smiles": "Cc1nc(NCCCN2CCC(O)CC2)c2c(-c3cccs3)csc2n1", "values": [{"measurement": "PXC50", "setting": "MAX_EFFECT 4.325699746", "result": "< 4"}, {"measurement": "PXC50", "setting": "MAX_EFFECT 7.808564232", "result": "< 4"}]}, {"smiles": "Cc1sc2nc(CN3CCOCC3)nc(NC(C)(C)CCO)c2c1C", "values": [{"measurement": "PXC50", "setting": "MAX_EFFECT 4.371584699", "result": "< 4"}, {"measurement": "PXC50", "setting": "MAX_EFFECT 8.021390374", "result": "< 4"}]}, {"smiles": "Cc1nc(N(C)CC(=O)NC2CC2)c2c3c(sc2n1)CCCC3", "values": [{"measurement": "PXC50", "setting": "MAX_EFFECT 4.761904762", "result": "< 4"}, {"measurement": "PXC50", "setting": "MAX_EFFECT 5.333333333", "result": "< 4"}]}, {"smiles": "Cc1nc(N2CCNC(=O)CC2C)c2c(CC(C)C)csc2n1", "note": "(stereo not given)", "values": [{"measurement": "PXC50", "setting": "MAX_EFFECT 4.918032787", "result": "< 4"}, {"measurement": "PXC50", "setting": "MAX_EFFECT 7.486631016", "result": "< 4"}]}, {"smiles": "CC(=O)NCc1nnc2n1CCN(c1nc(C)nc3sccc13)CC2", "values": [{"measurement": "PXC50", "setting": "MAX_EFFECT 6.527415144", "result": "< 4"}, {"measurement": "PXC50", "setting": "MAX_EFFECT 9.921671018", "result": "< 4"}]}, {"smiles": "CC(C)C[C@H](N)COc1ccc(Cl)cc1-c1ccno1", "values": [{"measurement": "PXC50", "setting": "MAX_EFFECT 6.832298137", "result": "< 4"}, {"measurement": "PXC50", "setting": "MAX_EFFECT 8.742004264", "result": "< 4"}]}, {"smiles": "CCc1nc(N2CCN(CC)CC2)c2cc(CC)sc2n1", "values": [{"measurement": "PXC50", "setting": "MAX_EFFECT 7.407407407", "result": "< 4"}, {"measurement": "PXC50", "setting": "MAX_EFFECT 9.066666667", "result": "< 4"}]}, {"smiles": "Cc1nc(NC(C(=O)O)C(C)C)c2c3c(sc2n1)CCC3", "note": "(stereo not given)", "values": [{"measurement": "PXC50", "setting": "MAX_EFFECT 7.537688442", "result": "< 4"}, {"measurement": "PXC50", "setting": "MAX_EFFECT 7.616707617", "result": "< 4"}]}, {"smiles": "CC(O)c1ccc(Cl)cc1Cl", "note": "(stereo not given)", "values": [{"measurement": "PXC50", "setting": "MAX_EFFECT 7.559395248", "result": "< 3"}, {"measurement": "PXC50", "setting": "MAX_EFFECT 15.39923954", "result": "< 3"}]}, {"smiles": "CC(C)C[C@H](N)COc1ccccc1-c1ccn(C)n1", "values": [{"measurement": "PXC50", "setting": "MAX_EFFECT 7.660455487", "result": "< 4"}, {"measurement": "PXC50", "setting": "MAX_EFFECT 10.87420043", "result": "< 4"}]}, {"smiles": "Cc1nc(NC(C(=O)O)C(C)C)c2c(C)c(C)sc2n1", "note": "(stereo not given)", "values": [{"measurement": "PXC50", "setting": "MAX_EFFECT 8.0", "result": "< 4"}, {"measurement": "PXC50", "setting": "MAX_EFFECT 9.523809524", "result": "< 4"}]}, {"smiles": "CC(C)C[C@H](N)COc1ccccc1N1CCCC1=O", "values": [{"measurement": "PXC50", "setting": "MAX_EFFECT 8.074534161", "result": "< 4"}, {"measurement": "PXC50", "setting": "MAX_EFFECT 13.85927505", "result": "< 4"}]}, {"smiles": "CC(O)CNc1nc(CN2CCCCC2)nc2sc3c(c12)CCCC3", "note": "(stereo not given)", "values": [{"measurement": "PXC50", "setting": "MAX_EFFECT 8.108108108", "result": "< 4"}, {"measurement": "PXC50", "setting": "MAX_EFFECT 9.547738693", "result": "< 4"}]}, {"smiles": "Cc1cc2c(N3CCCC3)nc(-c3cccnc3)nc2s1", "values": [{"measurement": "PXC50", "setting": "MAX_EFFECT 8.196721311", "result": "< 4"}, {"measurement": "PXC50", "setting": "MAX_EFFECT 10.16042781", "result": "< 4"}]}, {"smiles": "CCOC(=O)c1cnn(-c2nc(C)nc3sc4c(c23)CCC(C)C4)c1N", "note": "(stereo not given)", "values": [{"measurement": "PXC50", "setting": "MAX_EFFECT 8.465608466", "result": "< 4"}, {"measurement": "PXC50", "setting": "MAX_EFFECT 9.066666667", "result": "< 4"}]}, {"smiles": "Cc1nc(NCc2noc(C3CCCO3)n2)c2ccsc2n1", "note": "(stereo not given)", "values": [{"measurement": "PXC50", "setting": "MAX_EFFECT 9.660574413", "result": "< 4"}, {"measurement": "PXC50", "setting": "MAX_EFFECT 12.53263708", "result": "< 4"}]}]}
